The source of these data is PubChem BioAssay (Tox21).

Inconclusive results are not listed. Unmarked numbers belong to inactive results. The source made the active and inactive calls. Calls come from the whole dose curve.
% is set by controls: 0 for no effect and ±100 for the full control effect; potency is the fitted concentration of half-maximal effect.

Sequence of 5-hydroxytryptamine receptor 2A (Homo sapiens) (P28223 whole entry, looked up): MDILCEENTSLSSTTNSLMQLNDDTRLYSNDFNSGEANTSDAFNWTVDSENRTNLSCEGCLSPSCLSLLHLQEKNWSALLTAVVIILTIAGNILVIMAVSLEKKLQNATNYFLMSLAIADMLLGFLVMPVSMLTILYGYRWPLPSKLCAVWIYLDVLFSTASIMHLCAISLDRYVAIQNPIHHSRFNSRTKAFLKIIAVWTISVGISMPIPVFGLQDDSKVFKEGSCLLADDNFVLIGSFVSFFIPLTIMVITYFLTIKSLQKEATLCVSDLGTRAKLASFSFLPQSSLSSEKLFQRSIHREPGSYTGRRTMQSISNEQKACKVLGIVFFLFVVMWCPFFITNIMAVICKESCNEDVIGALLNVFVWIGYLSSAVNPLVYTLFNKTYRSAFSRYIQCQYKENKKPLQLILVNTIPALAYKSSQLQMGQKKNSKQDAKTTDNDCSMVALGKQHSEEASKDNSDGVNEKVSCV

This assay addresses 5-hydroxytryptamine receptor 2A (Homo sapiens) (UniProt P28223). Kind of assay: 5-hydroxytryptamine receptor 2A (HTR2A) small molecule antagonists, cell-based qHTS assay (AID 1963586). Note: nearly all actives have a fitted effect of over 45% in size. The following applies: HTR2A-CHO cells, DOI-induced calcium flux, fluorescence; series mostly up to 61.5 µM; activity, negative = inhibition: at the top concentration. An excerpt:
National Center for Advancing Translational Sciences [NCATS]
Division of Preclinical Innovation [DPI]
U.S. Environmental Protection Agency [EPA]
National Institutes of Environmental Health Sciences [NIEHS]
National Toxicology Program [NTP]
U.S. Food and Drug Administration [FDA]
The HTR2A receptor is a subtype of the 5-HT2 receptor that belongs to the serotonin receptor family and is a G protein-coupled receptor (GPCR). The HTR2A-CHO cell line stably expressing human 5-hydroxytryptamine receptor 2A (HTR2A) can be used for screening antagonists of interactions between 5-HT2 and its ligands. The HTR2A-CHO calcium flux assay is a homogeneous fluorescence-based assay for detecting the intracellular calcium level using FDSS kinetic plate reader system.
Tox21 Assay Protocol Summary:
HTR2A-CHO cells were dispensed at 2000 cells/3uL/well in 1536-well black-clear bottom plates using a Multidrop Dispenser. After the assay plates were incubated at a 37 C/5% CO2 incubator for 18 h, 3 uL of Dye Loading Buffer was transferred to the assay plate by a Flying Reagent Dispenser. The assay plates were incubated at 37 C for 1h. For antagonist mode, 23 nL of compounds dissolved in DMSO, positive controls or DMSO only was transferred to the assay plate by a pin tool. After 5 min incubation at room temperature, 1.5 uL of 4-Iodo-2,5-dimethoxy-alpha-methylbenzeneethanamine hydrochloride (DOI) at 4nM was added to each well. The fluorescence intensity in the plates was measured using FDSS 7000EX kinetic plate reader for 3 min at 1 sec intervals.
For orientation: In qHTS, concentration-response curves come from the screen itself.
For `CN(CCO)CCO`, the “activity, negative = inhibition” value is 57.8%.
Take `Cc1cccc(C)c1N`: the “activity, negative = inhibition” value is 8.33%.
Regarding `CC(Cl)C(=O)O` (stereo not given), the “activity, negative = inhibition” value is 2.13%.
Regarding `CN(C)CCc1c[nH]c2cccc(OP(=O)(O)O)c12`, the Potency was 73.5 nM (active).
As to `O=C(CCl)c1ccc(Cl)cc1Cl`, the “activity, negative = inhibition” value is -23.9%.
For `Nc1nc(N)nc(Cl)n1`, the “activity, negative = inhibition” value was -8.14%.
Regarding `CNC(=O)Oc1ccccc1OC(C)C`, the Potency result was “inactive”.
For `COc1ccccc1OC`, the “activity, negative = inhibition” value was -7.55%.
As to `CCn1cc[n+](C)c1C`, the Potency entry was “inactive”.
With `O=Cc1ccc(Cl)cc1Cl`, the “activity, negative = inhibition” value is 26.3%.
On to `COc1ccc(C=O)cc1OC`, for which the Potency entry was “inactive”.
With `CCCCn1cc[n+](C)c1`, the Potency entry was “inactive”.
Same read-out and setting: then `c1nc[nH]n1`, with “inactive”.
For `O=C(Cl)CCl`, the “activity, negative = inhibition” value was 15.3%.
For `ClC1=C(Cl)[C@]2(Cl)[C@@H]3[C@@H](Cl)[C@@H](Cl)C[C@@H]3[C@@]1(Cl)C2(Cl)Cl`, the “activity, negative = inhibition” value was 10.2%.
As to `Cc1ccc2c(C)cccc2c1`, the “activity, negative = inhibition” value is -9.28%.
In the case of `CC1(C)[C@H](C(=O)O[C@H](C#N)c2cccc(Oc3ccccc3)c2)[C@@H]1C=C(Br)Br`, the Potency entry is “inactive”.
In the case of `CC(C)c1ccc(OP(=O)(Oc2ccc(C(C)C)cc2)Oc2ccc(C(C)C)cc2)cc1`, the “activity, negative = inhibition” value was -8.24%.
With `CN(C)C(=O)Nc1cccc(C(F)(F)F)c1`, the Potency entry is “inactive”.
Take `CCOS(=O)(=O)OCC`: the Potency entry was “inactive”.
Turning to `CCN(CC)C(=O)/C(Cl)=C(\C)OP(=O)(OC)OC`, the Potency entry is “inactive”.
Consider `CC(C)=CC1C(C(=O)OCc2cccc(Oc3ccccc3)c2)C1(C)C` (stereo not given), for which the Potency result is “inactive”.
Turning to `FC(Cl)(Cl)Cl`, the “activity, negative = inhibition” value is -1.49%.
For the compound `O=c1n(Cl)c(=O)n(Cl)c(=O)n1Cl`, the “activity, negative = inhibition” value is -2.97% [at 28.5 µM].
Consider `Oc1c(Br)cc(Br)cc1Br`, for which the Potency result is “inactive”.
As to `C=C(C)CCl`, the Potency result was “inactive”.
`C=CC(=O)OCC(CC)(COC(=O)C=C)COC(=O)C=C`: the Potency entry was “inactive”.
On to `CCCSC(=O)Cl`, for which the “activity, negative = inhibition” value is 12.6%.
On the same count and under the same terms, then `O=C(O)c1ccc(=O)[nH]c1`, with 7.22% [at 28.5 µM]; and `COS(=O)(=O)c1ccc(C)cc1`, with 1.94%.
For `C/C(=N\NC(=O)Nc1cc(F)cc(F)c1)c1ncccc1C(=O)O`, the Potency entry is “inactive”.
Consider `CC(C)N(C(=O)CCl)c1ccccc1`, for which the Potency result was “inactive”.
For `COCCC#N`, the “activity, negative = inhibition” value was 2.07%.
Same read-out and setting: then `Cc1ccc2cc(C)ccc2c1`, with 57.5%.
Regarding `BrCc1ccc(Br)cc1`, the “activity, negative = inhibition” value is 8.64%.
For the compound `COc1ccc(C=O)cc1`, the Potency result is “inactive”.
For `Clc1nc(Cl)nc(Cl)n1`, the Potency result was “inactive”.
On the same count and under the same terms, the result for `CNC(=O)Oc1cccc2ccccc12` reads “inactive”; that for `CCOP(=O)(OCC)SCCSCC`, “inactive”.
Consider `CCCCNC(=O)n1c(NC(=O)OC)nc2ccccc21`, for which the “activity, negative = inhibition” value was 4.4%.
